Here are results for nine compounds from PubChem BioAssay (NCI).

Molecules are shown by their SMILES. The panel holds about 83,000 compounds, 20% with a hit somewhere; the sample as a whole holds those more often.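 The endpoint reported here, percent growth, reads 100 for growth as untreated, 0 for no net growth and -100 for all cells dead.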 Unmarked numbers belong to inactive results. Calls of active or inactive are those of the source. How the source made its calls: active means growth percent below 10; inactive means the rest.

Some test systems named below: SK-MEL-2 melanoma; EKVX NSCLC; SN12C renal; UO-31 renal; TK-10 renal; ACHN renal; CAKI-1 renal; A498 renal; CCRF-CEM leukemia; MOLT-4 leukemia; OVCAR-5 ovarian; OVCAR-4 ovarian; SK-OV-3 ovarian; OVCAR-3 ovarian; HS 578T breast; NCI/ADR-RES ovarian; OVCAR-8 ovarian; IGROV1 ovarian; SR leukemia; RPMI-8226 leukemia.
Assay in all cases: NCI-60 one-dose screen, 48 h (100 = growth as untreated, 0 = no growth, -100 = all killed)
What all share (details): 10 µM unless noted

Consider `COc1ccc2c(c1)O/C(=C\c1cccc(OCC(=O)Nc3nc(C)c(C)s3)c1)C2=O`, for which the growth in the assay on SK-MEL-2 melanoma was 89.3%; with EKVX NSCLC it was -13.4% (active); with SN12C renal, 33.8%; in the assay with UO-31 renal, -74.9% (active); with TK-10 renal it was 111%; with ACHN renal, 98.7%. The growth in the assay with CAKI-1 renal was -82.7% (active); with A498 renal it was 114%; with CCRF-CEM leukemia it was -66.8% (active); with MOLT-4 leukemia it was 19.2%; with OVCAR-5 ovarian, 12.7%; in the assay with OVCAR-4 ovarian it was 67.8%. Moreover, the growth was 101% with SK-OV-3 ovarian, -33.1% (active) in the assay on OVCAR-3 ovarian, 42.9% in the assay on HS 578T breast and -10.7% (active) in the assay on NCI/ADR-RES ovarian.

Turning to `O=c1c2cc(F)ccc2sc2c(NCCCN3CCCC3)nc3ccccc3c12`, the growth is 85.4% in the assay on SK-MEL-2 melanoma; 53.5% with EKVX NSCLC; 42.3% with SN12C renal; 15.1% in the assay with UO-31 renal; 57.9% with TK-10 renal; 41.8% with ACHN renal. The growth was 30.4% in the assay with CAKI-1 renal; 46.6% in the assay on A498 renal; 29% in the assay on CCRF-CEM leukemia; -14.5% (active) in the assay with MOLT-4 leukemia; 55.6% in the assay with OVCAR-8 ovarian; 70.3% with OVCAR-5 ovarian. The growth is 48.7% in the assay on OVCAR-4 ovarian; 88.9% in the assay on SK-OV-3 ovarian; 15.1% in the assay with IGROV1 ovarian; 43.8% in the assay on HS 578T breast; 67.5% in the assay with NCI/ADR-RES ovarian.

As to `O=C(CC(SCc1ccccc1)c1ccccc1)c1ccccc1` (stereo unspecified), the growth is 120% with SK-MEL-2 melanoma; 82.4% in the assay with EKVX NSCLC; 98.8% with SN12C renal; 84.7% in the assay with UO-31 renal; 87.3% in the assay with TK-10 renal; 99.6% in the assay with ACHN renal. Further, the growth with CAKI-1 renal is 95.8%; in the assay on A498 renal, 81.8%; in the assay with CCRF-CEM leukemia, 95.9%; in the assay on SR leukemia, 41%; in the assay on RPMI-8226 leukemia it was 38.5%; in the assay with OVCAR-8 ovarian it was 103%. Further, the growth with OVCAR-5 ovarian was 98.4%; in the assay with OVCAR-4 ovarian, 90%; in the assay with SK-OV-3 ovarian, 99.7%; in the assay on IGROV1 ovarian, 91.4%; in the assay on OVCAR-3 ovarian it was 86.5%; with HS 578T breast it was 107%.

With `COc1ccc(/C=N\NC(=O)c2cc(-c3ccc(Br)cc3)n(-c3ccc(S(N)(=O)=O)cc3)n2)cc1`, the growth in the assay with SK-MEL-2 melanoma is 54.3%; in the assay on EKVX NSCLC, 61.2%; in the assay on SN12C renal, 63%; in the assay on UO-31 renal, 50.1%; in the assay with TK-10 renal, 29.1%; in the assay on ACHN renal, 44.3%. For the same compound, the growth with CAKI-1 renal is 26.3%; with A498 renal, -6.38% (active); in the assay with CCRF-CEM leukemia, 55.6%; in the assay with MOLT-4 leukemia, 62.3%; with OVCAR-8 ovarian, 72%; with OVCAR-5 ovarian, 82.5%. The growth was 57.6% with OVCAR-4 ovarian; 74.1% with SK-OV-3 ovarian; 46.2% in the assay with IGROV1 ovarian; 21.2% with OVCAR-3 ovarian; 22.4% with HS 578T breast; 31.4% with NCI/ADR-RES ovarian.

With `CCOC(=O)c1c(-c2ccc(Cl)cc2)c(C#N)c(=O)n(-c2ccccc2CC)c1N`, the growth in the assay on SK-MEL-2 melanoma was 114%; in the assay with EKVX NSCLC, 90.6%; with SN12C renal, 92.1%; in the assay on UO-31 renal, 71.6%; with TK-10 renal, 117%; in the assay with ACHN renal it was 89.5%. The growth was 105% in the assay with CAKI-1 renal; 97.5% with A498 renal; 17.7% in the assay with CCRF-CEM leukemia; 70.3% in the assay on MOLT-4 leukemia; 87.1% with OVCAR-8 ovarian; 98.1% in the assay on OVCAR-4 ovarian. Further, the growth in the assay with SK-OV-3 ovarian was 102%; in the assay on IGROV1 ovarian, 99.8%; with OVCAR-3 ovarian it was 87.8%; in the assay on HS 578T breast, 102%; in the assay with NCI/ADR-RES ovarian it was 91.9%.

As to `NC(N)=Nc1nc2ccccc2n2c1nc1ccccc12`, the growth with SK-MEL-2 melanoma is 70.3%; with EKVX NSCLC it was 36.3%; in the assay on SN12C renal, 28.3%; with UO-31 renal, 34.3%; with TK-10 renal, 46.2%; in the assay with ACHN renal, 11.7%. The growth was 23.2% in the assay on CAKI-1 renal; 52.5% with A498 renal; 25.7% with CCRF-CEM leukemia; 7.99% (active) with MOLT-4 leukemia; 54.3% with OVCAR-5 ovarian; 36% in the assay on OVCAR-4 ovarian. In addition, the growth in the assay on SK-OV-3 ovarian was 32.9%; in the assay on IGROV1 ovarian it was 20.3%; with OVCAR-3 ovarian it was 43.3%; with HS 578T breast, 43.8%; with NCI/ADR-RES ovarian, 63.1%.

`COc1cccc(-c2nn(-c3ccccc3)cc2-c2ccnc(NCCCNC(=O)Nc3ccc(Cl)c(Cl)c3)c2)c1`: the growth with SK-MEL-2 melanoma is -53.9% (active); in the assay with EKVX NSCLC it was 37.8%; with SN12C renal, 37.5%; in the assay with UO-31 renal, -34.4% (active); in the assay on TK-10 renal, 45.7%; in the assay on ACHN renal, 32.9%. Further, the growth in the assay on CAKI-1 renal is 24%; in the assay with A498 renal, 4.95% (active); in the assay with CCRF-CEM leukemia, 1.35% (active); in the assay with SR leukemia, -32.8% (active); in the assay on RPMI-8226 leukemia, -2.49% (active); in the assay on OVCAR-8 ovarian, 1.46% (active). Moreover, the growth with OVCAR-5 ovarian was 54.4%; with OVCAR-4 ovarian it was 30.9%; in the assay with SK-OV-3 ovarian, 22.2%; in the assay with IGROV1 ovarian, 36.6%; with OVCAR-3 ovarian it was 29.5%; with HS 578T breast it was -26.1% (active).

For the compound `COc1ccc(-c2nc(SCCC(C)C)nc(N/N=C\c3cccc([N+](=O)[O-])c3)c2C#N)cc1`, the growth in the assay on SK-MEL-2 melanoma was 80.4%; in the assay on EKVX NSCLC, 40.9%; with SN12C renal, 35.5%; in the assay with UO-31 renal it was 7.32% (active); in the assay with TK-10 renal it was 42.5%; in the assay on ACHN renal it was 15.8%. Further, the growth was 22.6% with CAKI-1 renal; 41.2% in the assay on A498 renal; 45.8% with CCRF-CEM leukemia; 73.1% in the assay with MOLT-4 leukemia; 39.7% with OVCAR-8 ovarian; 38.4% with OVCAR-5 ovarian. The growth with OVCAR-4 ovarian was -13.3% (active); in the assay with SK-OV-3 ovarian it was 63.4%; in the assay on IGROV1 ovarian, 38.8%; in the assay with OVCAR-3 ovarian it was -30.4% (active); in the assay with HS 578T breast it was 9.44% (active); with NCI/ADR-RES ovarian, 56.2%.

With `COc1cc(C(=O)/C=C/c2c(C(F)(F)F)nc3sccn23)cc(OC)c1OC`, the growth is 12.2% in the assay on SK-MEL-2 melanoma; 10.6% in the assay on EKVX NSCLC; 20.2% in the assay with SN12C renal; -29.6% (active) with UO-31 renal; 21.9% in the assay on TK-10 renal; -69.4% (active) in the assay with ACHN renal. Also, the growth with CAKI-1 renal is -16.5% (active); in the assay with A498 renal, 61.4%; in the assay on CCRF-CEM leukemia, -9.49% (active); in the assay on MOLT-4 leukemia, 0.936% (active); in the assay with OVCAR-5 ovarian, 15.1%; with OVCAR-4 ovarian, 17.8%. The growth was 2.13% (active) with SK-OV-3 ovarian; 23% in the assay with IGROV1 ovarian; -30.6% (active) in the assay on OVCAR-3 ovarian; 37.4% in the assay on HS 578T breast; -3.02% (active) with NCI/ADR-RES ovarian.
